Data on 40 compounds can be found in PubChem BioAssay (Tox21).

Results filed as inconclusive are left out. Activity calls are given as the source filed them. The call rests on the fitted dose curve; in most records, active means well fitted cell-killing curve with a large enough effect in the repeat runs; inconclusive means weak or mixed curves, or effect the other way; inactive means no such curve, though single readings can be large or run the other way.
On the % scale 0 is the no-effect control and ±100 the full control effect.

A short description of this assay: qHTS assay to identify small molecule antagonists of the peroxisome proliferator-activated receptor gamma (PPARg) signaling pathway - cell viability counter screen (AID 743194). Further: nearly all actives have a fitted effect of over 55% in size. To be noted: PPARg-bla HEK293H viability, CellTiter-Glo luminescence, 17 h, co-treated with 50 nM rosiglitazone; series mostly up to 62.6 µM. The text has this: U.S. Tox21 Program National Center for Advancing Translational Sciences [NCATS] NIH Chemical Genomics Center [NCGC] U.S. Environmental Protection Agency [EPA] National Institutes of Environmental Health Sciences [NIEHS] National Toxicology Program [NTP] U.S. Food and Drug Administration [FDA] Tox21 Assay Overview: The peroxisome proliferator-activated receptors (PPARs) are lipid-activated transcription factors of the nuclear receptor superfamily with three distinct subtypes namely PPAR alpha, PPAR delta (also called PPAR beta) and PPAR gamma (PPARg). All these subtypes heterodimerize with Retinoid X receptor (RXR) and these heterodimers regulate transcription of various genes. PPAR-gamma receptor (glitazone receptor) is involved in the regulation of glucose and lipid metabolism. To identify the compounds that activate PPAR-gamma signaling, GeneBLAzer PPAR gamma UAS-bla HEK293H cell line (Invitrogen, Carlsbad, CA, USA) containing a beta-lactamase reporter gene under the control of an Upstream Activator Sequence (UAS) was used to screen the Tox21 compound library. The cytotoxicity of the Tox21 compound library against the PPARg-bla cell line was tested in parallel by measuring the cell viability using CellTiter-Glo assay in the same wells.
Tox21 Assay Protocol Summary: PPARg-bla cells were dispensed at 3000 cells/5uL/well in 1536-well black wall/clear bottom plates using a Multidrop Combi (Thermo Fisher Scientific, Waltham, MA) dispenser. After the assay plates were incubated at 37 C and 5% CO2 for 5 h, 23 nL of compounds dissolved in DMSO, positive controls or DMSO only was transferred to the assay plate by a Pintool station (Kalypsys, San Diego, CA), followed by addition of 1ul Rosiglitazone (50 nM, final concentration in the wells). The assay plates were incubated at 37 C for 17 h, and then 1 uL of LiveBLAzerTM B/G FRET substrate was added using a Bioraptr Flying Reagent Dispenser (FRD) workstation (Beckman Coulter, Indianapolis, IN, USA). The assay plates were incubated at room temperature for 1 h and fluorescence intensity was measured by an Envision plate reader (PerkinElmer, Shelton, CT). For cell viability readout that measures cytotoxicity, 4 ul/well of CellTiter-Glo reagent was added into the assay plates using a Flying Reagent Dispenser. After 30 min incubation at room temperature, the luminescence intensity in the plates was measured using a ViewLux plate reader (PerkinElmer).
A general note: qHTS replaces the single test concentration by a dilution series.
With `CCOC(=O)c1cnc2c(cnn2CC)c1NN=C(C)C`, the result was inactive.
On to `CC1=CC(=O)[C@H]2C[C@@H]1C2(C)C`, for which the result was inactive.
The same measure, in the same setting: the result for `CC(=O)OCC(=O)[C@@]1(O)[C@H](C)C[C@H]2[C@@H]3CCC4=CC(=O)C=C[C@]4(C)[C@@]3(F)[C@@H](O)C[C@@]21C` reads “inactive”.
The same measure, in the same setting: to `CCN(C=O)CC` belongs “inactive”; to `CCCn1cc[n+](C)c1C`, “inactive”.
Same read-out and setting: the result for `CCN(CC#N)c1cccc(C)c1` reads “inactive”; that for `Cc1ccc(C(=O)c2ccccc2)cc1`, “inactive”; that for `O=C1c2ccccc2C(=O)c2cc(O)ccc21`, “inactive”.
Take `Cc1cc(C)c(N=Nc2c(O)c(S(=O)(=O)O)cc3cc(S(=O)(=O)O)ccc23)cc1C`: the activity change, negative = cytotoxicity is -10.4% [at 5.95 µM] (inactive).
For the compound `CC[C@H]1OC(=O)[C@H](C)[C@@H](O[C@H]2C[C@@](C)(OC)[C@@H](O)[C@H](C)O2)[C@H](C)[C@@H](O[C@@H]2O[C@H](C)C[C@H](N(C)C)[C@H]2O)[C@](C)(OC)C[C@@H](C)C(=O)[C@H](C)[C@@H](O)[C@]1(C)O`, the outcome was inactive.
On the same count and under the same terms, to `O=C(CO)[C@@H](O)[C@H](O)[C@@H](O)CO` belongs “inactive”.
The same measure, in the same setting: the result for `c1ccc(Cc2ccccc2)cc1` reads “inactive”.
Still for that read-out and setting: the result for `C=CC(C)(CCC=C(C)C)OC(=O)CC` (stereo not given) reads “inactive”; that for `C[N+]1(CC2COC(c3ccccc3)(c3ccccc3)O2)CCCCC1` (stereo not given), “inactive”.
`CO[C@@]1(NC(=O)CSC[C@@H](N)C(=O)O)C(=O)N2C(C(=O)O)=C(CSc3nnnn3C)CS[C@@H]21`: the result was inactive.
With `C[N+](C)(CCOc1ccccc1)Cc1cccs1`, the outcome was inactive.
On to `C1CCC2=NCCCN2CC1`, for which the outcome was inactive.
Consider `COc1cccc(OC)c1C(=O)N[C@@H]1C(=O)N2[C@@H]1SC(C)(C)[C@@H]2C(=O)O`, for which the result was inactive.
Same read-out and setting: to `CC(=O)NC(=O)c1ccccc1O` belongs “inactive”; to `C[C@@H]1C[C@H]2[C@@H]3C[C@H](F)C4=CC(=O)C(Cl)=C[C@]4(C)[C@@]3(F)[C@@H](O)C[C@]2(C)[C@@]1(O)C(=O)CO`, “inactive”; to `CC(C)[C@H]1CC[C@@H](C)CC1=O`, “inactive”.
As for `CN(C)C(=O)Oc1cccc([N+](C)(C)C)c1`, the result was inactive.
As for `N[C@@H](CCC(=O)O)C(=O)O`, the outcome was inactive.
With `CCCCCCC#CC(=O)OC`, the result was inactive.
With `CCC(C)(CN(C)C)OC(=O)c1ccccc1` (stereo not given), the outcome was inactive.
Same read-out and setting: the result for `CNCCO` reads “inactive”; that for `CO/N=C(\C(=O)N[C@@H]1C(=O)N2C(C(=O)O)=C(CSc3nc(=O)c(O)nn3C)CS[C@H]12)c1csc(N)n1`, “inactive”; that for `COCCOC[C@H](CC1(C(=O)NC2CCC(C(=O)O)CC2)CCCC1)C(=O)Oc1ccc2c(c1)CCC2` (stereo not given in full), “inactive”.
`CO[Si](C)(OC)c1ccccc1`: the outcome was inactive.
Same read-out and setting: to `CCCO[Si](OCCC)(OCCC)OCCC` belongs “inactive”; to `CCOC(=O)C(=O)CCCCCCl`, “inactive”.
Regarding `CCCCN(CCC(=O)OCC)C(C)=O`, the result was inactive.
On to `CC(=O)Oc1cccc(C)c1`, for which the result was inactive.
Same read-out and setting: to `CC1=C(C/C=C(\C)CCC[C@H](C)CCC[C@H](C)CCCC(C)C)C(=O)c2ccccc2C1=O` belongs “inactive”.
On the same count and under the same terms, the result for `COC(=O)Nc1ccc(Cl)c(Cl)c1` reads “inactive”; that for `COc1cc(-c2ccc(=O)[nH]n2)ccc1OC(F)F`, “inactive”.
With `CCCCOC(=O)CCC(C)=O`, the result was inactive.
The same measure, in the same setting: the result for `CC1(C)OC[C@@H](COC(=O)CCc2ccc(OC[C@@H](O)CNCCNC(=O)N3CCOCC3)cc2)O1` reads “inactive”; that for `Cc1c(N)c(=O)n(-c2ccccc2)n1C`, “inactive”.
As for `CC1(C)[C@@H]2CC[C@@]1(C)[C@H](O)C2`, the outcome was inactive.
